Source: the supplement of paper PMC11732987, “Enantioselective OTUD7B fragment discovery through chemoproteomics screening and high-throughput optimisation” (Communications Chemistry, 2025)

Tests used:
Test in all cases: log2 ratio of Biotin-Ahx-Ub-VS probe labelling (fragment/DMSO); higher = less target engagement (more negative = stronger competition), active = hit call of the paper (q ≤ 0.05, log2 ratio ≤ -1)
Details in all cases: compound concentration: 200 uM; treatment time: 3 h
[1] = molecular target: USP34 (UniProt Q70CQ2)
Method in brief: (§1)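 Average log2 ratios of fragment over vehicle were obtained by unpaired t-test from global-median-normalised Spectronaut label-free quantities. Proteins with ≥2 unique peptides were included. HEK293T lysate (495 µg per sample) was treated in triplicate with fragment at 200 µM or vehicle for 3 h, then with Biotin-Ahx-Ub-VS at 0.5 µM final for 1 h, and labelled DUBs were NeutrAvidin-enriched and run by diaPASEF LC-MS/MS.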

[2] = molecular target: T1, USP36 (UniProt Q9P275)
T1 sequence (whole entry): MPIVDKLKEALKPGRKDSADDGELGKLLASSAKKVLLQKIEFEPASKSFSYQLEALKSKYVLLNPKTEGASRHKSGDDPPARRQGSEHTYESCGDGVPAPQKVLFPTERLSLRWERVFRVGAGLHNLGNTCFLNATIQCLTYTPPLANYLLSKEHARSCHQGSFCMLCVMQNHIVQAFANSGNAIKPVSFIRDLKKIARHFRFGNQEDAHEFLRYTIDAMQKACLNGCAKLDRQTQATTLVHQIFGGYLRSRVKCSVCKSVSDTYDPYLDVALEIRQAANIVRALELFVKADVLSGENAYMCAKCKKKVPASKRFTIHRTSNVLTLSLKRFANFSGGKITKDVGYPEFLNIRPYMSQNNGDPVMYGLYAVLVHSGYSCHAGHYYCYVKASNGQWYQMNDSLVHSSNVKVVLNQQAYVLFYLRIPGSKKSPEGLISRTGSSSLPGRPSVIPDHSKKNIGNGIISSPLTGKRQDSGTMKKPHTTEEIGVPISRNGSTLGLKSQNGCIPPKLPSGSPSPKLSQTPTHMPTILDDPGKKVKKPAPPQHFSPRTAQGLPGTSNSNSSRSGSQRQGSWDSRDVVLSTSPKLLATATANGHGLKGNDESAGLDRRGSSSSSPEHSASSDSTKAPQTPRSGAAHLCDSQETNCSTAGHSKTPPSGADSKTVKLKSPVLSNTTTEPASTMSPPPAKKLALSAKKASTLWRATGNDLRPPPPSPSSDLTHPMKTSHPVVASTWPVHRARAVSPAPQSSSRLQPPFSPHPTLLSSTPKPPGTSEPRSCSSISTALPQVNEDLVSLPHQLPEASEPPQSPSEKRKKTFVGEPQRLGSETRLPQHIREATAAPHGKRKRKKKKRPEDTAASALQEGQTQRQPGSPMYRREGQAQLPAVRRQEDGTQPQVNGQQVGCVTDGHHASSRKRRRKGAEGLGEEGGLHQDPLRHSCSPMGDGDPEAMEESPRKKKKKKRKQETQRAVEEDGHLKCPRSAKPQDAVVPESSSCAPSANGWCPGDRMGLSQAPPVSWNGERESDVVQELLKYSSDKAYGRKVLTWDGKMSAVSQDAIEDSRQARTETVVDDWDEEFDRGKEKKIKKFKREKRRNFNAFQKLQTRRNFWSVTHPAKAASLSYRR
Method in brief: as §1

[3] = molecular target: T2, USP38 (UniProt Q8NB14)
T2 sequence (whole entry): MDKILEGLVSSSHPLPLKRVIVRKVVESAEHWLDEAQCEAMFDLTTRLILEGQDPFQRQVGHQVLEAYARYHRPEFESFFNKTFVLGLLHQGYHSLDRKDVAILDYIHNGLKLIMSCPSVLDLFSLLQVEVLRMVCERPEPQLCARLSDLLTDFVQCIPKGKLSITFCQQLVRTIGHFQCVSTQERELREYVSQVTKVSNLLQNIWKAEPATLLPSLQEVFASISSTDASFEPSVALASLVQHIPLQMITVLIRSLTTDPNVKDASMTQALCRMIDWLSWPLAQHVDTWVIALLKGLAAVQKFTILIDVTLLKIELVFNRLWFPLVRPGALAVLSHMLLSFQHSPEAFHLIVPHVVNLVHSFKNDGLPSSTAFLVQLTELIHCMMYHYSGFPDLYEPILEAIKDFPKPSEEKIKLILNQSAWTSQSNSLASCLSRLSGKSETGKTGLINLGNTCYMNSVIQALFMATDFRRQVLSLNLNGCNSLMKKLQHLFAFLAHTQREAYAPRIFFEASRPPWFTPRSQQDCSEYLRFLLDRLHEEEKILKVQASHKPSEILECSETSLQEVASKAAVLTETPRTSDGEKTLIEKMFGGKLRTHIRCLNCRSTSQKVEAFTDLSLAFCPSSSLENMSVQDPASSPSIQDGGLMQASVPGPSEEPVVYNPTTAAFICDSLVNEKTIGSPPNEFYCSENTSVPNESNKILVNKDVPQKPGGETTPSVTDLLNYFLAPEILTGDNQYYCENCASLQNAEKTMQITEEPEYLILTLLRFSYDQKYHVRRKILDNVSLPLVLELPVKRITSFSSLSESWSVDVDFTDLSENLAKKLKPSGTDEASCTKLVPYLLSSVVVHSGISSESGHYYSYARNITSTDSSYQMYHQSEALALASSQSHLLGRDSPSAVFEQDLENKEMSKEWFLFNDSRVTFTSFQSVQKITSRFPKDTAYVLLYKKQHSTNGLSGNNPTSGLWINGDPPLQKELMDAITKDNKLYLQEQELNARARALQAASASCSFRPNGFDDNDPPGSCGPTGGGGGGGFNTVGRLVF
Method in brief: as §1

[4] = molecular target: T3, USP39 (UniProt Q53GS9)
T3 sequence (whole entry): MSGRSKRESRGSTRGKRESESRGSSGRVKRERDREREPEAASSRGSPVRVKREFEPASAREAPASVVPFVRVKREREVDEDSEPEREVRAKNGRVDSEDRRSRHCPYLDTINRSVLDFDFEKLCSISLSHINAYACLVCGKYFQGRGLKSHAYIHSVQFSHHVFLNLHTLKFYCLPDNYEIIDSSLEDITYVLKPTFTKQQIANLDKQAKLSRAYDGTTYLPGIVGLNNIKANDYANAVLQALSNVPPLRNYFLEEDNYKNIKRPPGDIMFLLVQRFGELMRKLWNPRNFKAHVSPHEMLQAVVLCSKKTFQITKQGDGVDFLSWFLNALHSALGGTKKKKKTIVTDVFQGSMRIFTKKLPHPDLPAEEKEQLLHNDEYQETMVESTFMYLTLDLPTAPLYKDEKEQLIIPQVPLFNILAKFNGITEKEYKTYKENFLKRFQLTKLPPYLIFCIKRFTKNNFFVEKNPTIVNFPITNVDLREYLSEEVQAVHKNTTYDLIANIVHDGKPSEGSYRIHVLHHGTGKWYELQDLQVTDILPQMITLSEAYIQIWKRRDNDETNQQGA
Method in brief: as §1

[5] = molecular target: T4, USP4 (UniProt Q13107)
T4 sequence (whole entry): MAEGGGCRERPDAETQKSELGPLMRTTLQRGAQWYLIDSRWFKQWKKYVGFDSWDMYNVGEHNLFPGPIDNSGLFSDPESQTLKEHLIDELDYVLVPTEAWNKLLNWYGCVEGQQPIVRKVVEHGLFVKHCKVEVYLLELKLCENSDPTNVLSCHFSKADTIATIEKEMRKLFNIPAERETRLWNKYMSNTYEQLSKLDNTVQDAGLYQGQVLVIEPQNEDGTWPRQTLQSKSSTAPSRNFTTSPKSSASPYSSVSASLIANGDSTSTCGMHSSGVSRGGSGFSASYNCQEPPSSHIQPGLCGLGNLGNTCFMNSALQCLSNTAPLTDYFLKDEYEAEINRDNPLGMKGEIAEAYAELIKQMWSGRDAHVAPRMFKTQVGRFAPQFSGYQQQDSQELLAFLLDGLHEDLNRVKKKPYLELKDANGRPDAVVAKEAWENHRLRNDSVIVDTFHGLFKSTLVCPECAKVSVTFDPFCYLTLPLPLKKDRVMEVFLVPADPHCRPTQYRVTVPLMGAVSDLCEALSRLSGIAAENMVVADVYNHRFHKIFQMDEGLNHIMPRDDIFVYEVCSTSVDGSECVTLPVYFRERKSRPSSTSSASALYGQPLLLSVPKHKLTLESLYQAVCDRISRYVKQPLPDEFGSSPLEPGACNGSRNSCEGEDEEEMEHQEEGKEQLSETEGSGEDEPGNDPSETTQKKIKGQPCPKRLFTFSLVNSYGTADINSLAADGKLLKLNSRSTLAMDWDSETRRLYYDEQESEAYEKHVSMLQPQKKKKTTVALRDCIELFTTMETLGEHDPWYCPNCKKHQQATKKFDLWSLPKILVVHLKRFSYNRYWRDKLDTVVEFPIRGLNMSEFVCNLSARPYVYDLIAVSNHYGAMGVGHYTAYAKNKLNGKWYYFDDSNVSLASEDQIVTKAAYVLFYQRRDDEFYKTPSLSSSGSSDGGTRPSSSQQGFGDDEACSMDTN
Method in brief: as §1

Measured: log2 ratio of Biotin-Ahx-Ub-VS probe labelling

USP34, sequence (Q70CQ2 whole entry, the tested form may be a part): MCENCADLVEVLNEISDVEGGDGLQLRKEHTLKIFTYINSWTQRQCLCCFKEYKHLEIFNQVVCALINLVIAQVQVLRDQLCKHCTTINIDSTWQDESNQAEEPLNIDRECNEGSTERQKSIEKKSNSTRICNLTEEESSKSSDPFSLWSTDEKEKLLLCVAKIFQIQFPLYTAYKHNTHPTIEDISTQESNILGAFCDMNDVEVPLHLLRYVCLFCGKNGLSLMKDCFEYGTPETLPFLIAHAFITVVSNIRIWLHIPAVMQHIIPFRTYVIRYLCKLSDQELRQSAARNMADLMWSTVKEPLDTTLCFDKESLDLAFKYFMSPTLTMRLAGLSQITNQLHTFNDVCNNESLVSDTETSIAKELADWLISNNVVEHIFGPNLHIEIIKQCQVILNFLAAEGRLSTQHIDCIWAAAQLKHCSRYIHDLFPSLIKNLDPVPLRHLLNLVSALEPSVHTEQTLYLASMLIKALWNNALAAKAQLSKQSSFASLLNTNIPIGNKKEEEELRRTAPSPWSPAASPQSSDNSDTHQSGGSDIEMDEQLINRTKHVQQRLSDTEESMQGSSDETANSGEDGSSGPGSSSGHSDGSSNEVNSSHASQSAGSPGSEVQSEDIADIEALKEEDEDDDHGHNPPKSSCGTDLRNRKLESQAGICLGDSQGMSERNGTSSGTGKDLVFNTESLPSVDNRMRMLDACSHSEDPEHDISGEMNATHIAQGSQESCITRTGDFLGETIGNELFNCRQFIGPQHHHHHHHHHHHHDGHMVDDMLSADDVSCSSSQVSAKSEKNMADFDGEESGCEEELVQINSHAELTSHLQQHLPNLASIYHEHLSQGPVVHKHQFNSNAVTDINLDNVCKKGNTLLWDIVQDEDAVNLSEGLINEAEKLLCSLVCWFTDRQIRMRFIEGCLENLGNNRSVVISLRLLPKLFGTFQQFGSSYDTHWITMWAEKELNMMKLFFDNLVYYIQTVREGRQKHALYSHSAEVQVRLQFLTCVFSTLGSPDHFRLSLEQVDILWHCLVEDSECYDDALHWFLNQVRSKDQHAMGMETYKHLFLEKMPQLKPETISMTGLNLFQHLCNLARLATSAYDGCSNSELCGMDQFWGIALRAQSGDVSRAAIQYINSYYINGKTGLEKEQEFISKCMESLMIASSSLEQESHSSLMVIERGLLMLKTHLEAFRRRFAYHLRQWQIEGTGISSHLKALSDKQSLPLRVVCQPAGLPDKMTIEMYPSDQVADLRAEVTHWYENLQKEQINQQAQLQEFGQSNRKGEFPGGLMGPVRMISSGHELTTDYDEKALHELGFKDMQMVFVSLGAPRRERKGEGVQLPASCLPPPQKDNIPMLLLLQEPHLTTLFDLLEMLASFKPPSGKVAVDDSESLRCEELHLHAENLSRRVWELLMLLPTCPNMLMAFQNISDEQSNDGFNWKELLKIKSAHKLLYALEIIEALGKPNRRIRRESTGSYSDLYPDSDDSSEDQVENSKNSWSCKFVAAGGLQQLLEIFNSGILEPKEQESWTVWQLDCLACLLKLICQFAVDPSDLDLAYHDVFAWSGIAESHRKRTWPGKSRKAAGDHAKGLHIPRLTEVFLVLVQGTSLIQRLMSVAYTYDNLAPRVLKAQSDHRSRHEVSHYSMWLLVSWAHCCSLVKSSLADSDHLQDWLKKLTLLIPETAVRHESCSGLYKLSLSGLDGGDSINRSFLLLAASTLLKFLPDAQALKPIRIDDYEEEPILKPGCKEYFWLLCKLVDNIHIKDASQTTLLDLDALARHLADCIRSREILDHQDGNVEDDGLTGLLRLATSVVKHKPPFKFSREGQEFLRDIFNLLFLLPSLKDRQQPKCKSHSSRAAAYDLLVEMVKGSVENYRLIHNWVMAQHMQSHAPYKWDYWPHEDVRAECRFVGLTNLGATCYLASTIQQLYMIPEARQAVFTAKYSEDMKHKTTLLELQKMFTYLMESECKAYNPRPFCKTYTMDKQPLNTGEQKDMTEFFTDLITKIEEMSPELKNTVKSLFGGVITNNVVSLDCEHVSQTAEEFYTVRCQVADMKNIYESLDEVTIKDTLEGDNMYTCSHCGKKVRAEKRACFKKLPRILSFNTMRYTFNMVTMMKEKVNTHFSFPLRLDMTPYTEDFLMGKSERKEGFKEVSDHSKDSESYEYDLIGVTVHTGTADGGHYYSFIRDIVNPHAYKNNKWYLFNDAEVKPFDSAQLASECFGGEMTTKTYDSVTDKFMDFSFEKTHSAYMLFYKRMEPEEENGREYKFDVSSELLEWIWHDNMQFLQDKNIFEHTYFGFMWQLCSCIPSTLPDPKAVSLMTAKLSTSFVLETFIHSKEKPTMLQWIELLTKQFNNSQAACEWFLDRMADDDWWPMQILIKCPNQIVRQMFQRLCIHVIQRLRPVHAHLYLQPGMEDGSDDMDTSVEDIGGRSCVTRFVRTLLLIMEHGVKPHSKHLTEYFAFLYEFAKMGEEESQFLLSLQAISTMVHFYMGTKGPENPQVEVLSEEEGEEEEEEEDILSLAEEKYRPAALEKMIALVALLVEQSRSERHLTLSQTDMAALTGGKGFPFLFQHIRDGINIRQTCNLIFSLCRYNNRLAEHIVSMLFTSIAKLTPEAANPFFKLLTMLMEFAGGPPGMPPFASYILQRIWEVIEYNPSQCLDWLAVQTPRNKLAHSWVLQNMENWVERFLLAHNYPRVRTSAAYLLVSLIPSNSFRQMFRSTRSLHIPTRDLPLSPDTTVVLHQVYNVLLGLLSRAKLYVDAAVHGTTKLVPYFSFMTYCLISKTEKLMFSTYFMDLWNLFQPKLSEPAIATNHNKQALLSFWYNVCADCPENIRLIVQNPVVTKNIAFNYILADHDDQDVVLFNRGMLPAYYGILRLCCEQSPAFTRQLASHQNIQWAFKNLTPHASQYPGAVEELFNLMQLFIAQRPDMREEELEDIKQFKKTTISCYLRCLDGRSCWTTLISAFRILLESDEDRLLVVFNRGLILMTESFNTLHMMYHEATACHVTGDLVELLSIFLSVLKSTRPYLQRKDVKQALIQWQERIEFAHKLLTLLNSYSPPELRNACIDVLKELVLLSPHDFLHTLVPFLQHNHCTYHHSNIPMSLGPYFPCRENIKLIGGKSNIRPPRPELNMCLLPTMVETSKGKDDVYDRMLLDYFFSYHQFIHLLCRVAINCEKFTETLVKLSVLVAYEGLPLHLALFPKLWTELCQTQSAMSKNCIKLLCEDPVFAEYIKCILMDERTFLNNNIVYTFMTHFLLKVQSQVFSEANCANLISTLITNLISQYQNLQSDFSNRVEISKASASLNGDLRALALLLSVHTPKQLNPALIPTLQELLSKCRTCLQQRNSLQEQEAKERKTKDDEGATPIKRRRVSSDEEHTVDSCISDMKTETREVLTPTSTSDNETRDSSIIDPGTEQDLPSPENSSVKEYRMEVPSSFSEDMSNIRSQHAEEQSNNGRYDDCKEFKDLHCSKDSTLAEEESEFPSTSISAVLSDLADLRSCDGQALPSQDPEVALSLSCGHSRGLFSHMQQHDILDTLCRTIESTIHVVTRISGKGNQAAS

O=C(CCl)Nc1cccc(C(=O)N2CCSCC2)c1
inactive: [1] -0.185 | [2] 0.0297 | [3] -0.0941 | [4] 0.29 | [5] -0.272
